# Results from PMC7862700, “An all-to-all approach to the identification of sequence-specific readers for epigenetic DNA modifications on cytosine”.
# Columns and labels:
# Test in all cases: DAPPL (digital affinity profiling via proximity ligation, sequencing); 10 mM Tris-HCl pH 7.5, 50 mM NaCl, 1 mM DTT, 4% glycerol, room temperature, 30 min; GST-TFs on glutathione beads, 16-mer random dsDNA library, 0.1% formaldehyde crosslink after washing; high values mean tight binding
# FLI1 = molecular target: T1, FLI1 (Homo sapiens, UniProt Q01543 1-452); settings: protein: recombinant; tags: N-terminal GST; dsDNA, one strand shown
# T1 sequence: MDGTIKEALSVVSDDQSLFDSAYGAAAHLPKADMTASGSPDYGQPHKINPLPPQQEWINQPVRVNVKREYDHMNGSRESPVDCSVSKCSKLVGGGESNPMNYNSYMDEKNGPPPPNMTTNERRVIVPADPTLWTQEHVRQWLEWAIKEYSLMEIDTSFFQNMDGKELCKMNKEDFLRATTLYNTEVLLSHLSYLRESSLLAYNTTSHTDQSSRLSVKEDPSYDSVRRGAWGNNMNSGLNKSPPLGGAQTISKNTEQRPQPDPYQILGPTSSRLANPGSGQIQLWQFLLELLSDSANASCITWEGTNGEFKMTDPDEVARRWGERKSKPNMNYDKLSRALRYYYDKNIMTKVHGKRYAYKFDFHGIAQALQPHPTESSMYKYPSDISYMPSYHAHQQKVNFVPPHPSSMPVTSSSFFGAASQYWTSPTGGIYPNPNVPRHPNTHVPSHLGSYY
# Method in brief: (§1)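 A tag-only sample was pooled with DNA-barcoded human transcription factors that had been expressed in yeast as GST fusions and captured on glutathione beads. The pools were incubated for 30 min at room temperature with 200 nmole of a random double-stranded 16-mer DNA library in Tris/NaCl/DTT/glycerol buffer, then washed, crosslinked with 0.1% formaldehyde, proximity-ligated (BsaI/T4 ligase, 1 h, 37 °C), PCR-amplified and sequenced on an Illumina NextSeq500. Binding signal is each hexamer's read frequency for a factor divided by its frequency for the tag-only sample.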
# ELK1 = molecular target: T2, ELK1 (Homo sapiens, UniProt P19419 1-428); settings: protein: recombinant; tags: N-terminal GST; dsDNA, one strand shown
# T2 sequence: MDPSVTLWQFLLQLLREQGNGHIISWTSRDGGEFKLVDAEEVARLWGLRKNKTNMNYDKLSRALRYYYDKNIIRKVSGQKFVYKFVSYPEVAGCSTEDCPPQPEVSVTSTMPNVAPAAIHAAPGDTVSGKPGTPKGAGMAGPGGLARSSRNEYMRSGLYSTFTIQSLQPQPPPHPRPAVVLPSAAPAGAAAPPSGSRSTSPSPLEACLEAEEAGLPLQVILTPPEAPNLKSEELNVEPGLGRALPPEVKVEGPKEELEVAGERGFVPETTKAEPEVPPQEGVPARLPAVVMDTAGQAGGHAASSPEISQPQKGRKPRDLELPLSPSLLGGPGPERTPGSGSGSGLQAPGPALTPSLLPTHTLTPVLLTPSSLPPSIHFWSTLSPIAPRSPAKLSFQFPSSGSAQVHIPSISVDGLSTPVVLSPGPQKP
# Method in brief: as §1
# GABPA = molecular target: T3, GABPA (Homo sapiens, UniProt Q06546 1-454); settings: protein: recombinant; tags: N-terminal GST; dsDNA, one strand shown
# T3 sequence: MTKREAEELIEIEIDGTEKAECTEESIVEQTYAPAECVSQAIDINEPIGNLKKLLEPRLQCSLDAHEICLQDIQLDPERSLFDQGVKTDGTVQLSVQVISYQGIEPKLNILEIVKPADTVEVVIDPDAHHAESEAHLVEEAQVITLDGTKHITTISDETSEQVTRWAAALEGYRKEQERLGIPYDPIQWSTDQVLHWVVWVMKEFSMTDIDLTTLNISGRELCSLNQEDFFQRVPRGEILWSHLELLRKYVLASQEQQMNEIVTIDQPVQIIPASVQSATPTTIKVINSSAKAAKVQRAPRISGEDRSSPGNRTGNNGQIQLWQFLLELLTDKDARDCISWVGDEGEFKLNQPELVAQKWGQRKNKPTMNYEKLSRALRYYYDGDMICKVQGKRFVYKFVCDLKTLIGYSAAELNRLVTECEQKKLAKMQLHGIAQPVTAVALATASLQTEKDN
# Method in brief: as §1
# ERG = molecular target: T4, ERG (Homo sapiens, UniProt P11308 1-479); settings: protein: recombinant; tags: N-terminal GST; dsDNA, one strand shown
# T4 sequence: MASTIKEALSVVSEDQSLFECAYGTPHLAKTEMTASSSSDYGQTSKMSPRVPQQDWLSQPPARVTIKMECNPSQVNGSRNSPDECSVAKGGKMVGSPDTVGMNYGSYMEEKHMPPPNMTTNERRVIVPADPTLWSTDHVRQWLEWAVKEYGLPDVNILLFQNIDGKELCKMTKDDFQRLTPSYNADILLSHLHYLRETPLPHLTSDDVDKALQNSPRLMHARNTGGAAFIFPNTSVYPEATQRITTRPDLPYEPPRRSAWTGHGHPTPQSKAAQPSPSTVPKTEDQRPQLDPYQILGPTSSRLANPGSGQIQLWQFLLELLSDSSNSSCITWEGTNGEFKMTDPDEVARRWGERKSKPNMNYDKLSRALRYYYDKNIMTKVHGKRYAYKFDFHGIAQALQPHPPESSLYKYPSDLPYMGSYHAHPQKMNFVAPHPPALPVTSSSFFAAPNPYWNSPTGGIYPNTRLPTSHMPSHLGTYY
# Method in brief: as §1
# ELF1 = ELF1 (Homo sapiens, UniProt P32519 1-619); settings: protein: recombinant; tags: N-terminal GST; dsDNA, one strand shown
# Chain of ELF1 (P32519 whole entry): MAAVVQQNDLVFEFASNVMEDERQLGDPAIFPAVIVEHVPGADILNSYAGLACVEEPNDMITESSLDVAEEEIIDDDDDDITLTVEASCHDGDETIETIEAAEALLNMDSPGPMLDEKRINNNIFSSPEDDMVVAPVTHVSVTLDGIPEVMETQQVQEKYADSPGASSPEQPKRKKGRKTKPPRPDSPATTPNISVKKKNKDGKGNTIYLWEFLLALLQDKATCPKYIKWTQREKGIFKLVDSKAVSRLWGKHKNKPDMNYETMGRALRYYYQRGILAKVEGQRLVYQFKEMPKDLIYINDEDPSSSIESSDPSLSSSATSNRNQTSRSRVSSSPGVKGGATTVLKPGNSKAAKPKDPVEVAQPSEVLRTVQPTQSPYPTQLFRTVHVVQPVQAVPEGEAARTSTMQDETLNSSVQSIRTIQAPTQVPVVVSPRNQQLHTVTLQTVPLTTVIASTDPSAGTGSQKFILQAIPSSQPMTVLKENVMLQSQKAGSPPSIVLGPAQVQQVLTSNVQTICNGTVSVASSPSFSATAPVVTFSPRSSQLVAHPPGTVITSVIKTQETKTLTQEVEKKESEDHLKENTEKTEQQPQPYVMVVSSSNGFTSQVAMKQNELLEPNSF
# Method in brief: as §1
# EHF = molecular target: T5, EHF (Homo sapiens, UniProt Q9NZC4 1-300); settings: protein: recombinant; tags: N-terminal GST; dsDNA, one strand shown
# T5 sequence: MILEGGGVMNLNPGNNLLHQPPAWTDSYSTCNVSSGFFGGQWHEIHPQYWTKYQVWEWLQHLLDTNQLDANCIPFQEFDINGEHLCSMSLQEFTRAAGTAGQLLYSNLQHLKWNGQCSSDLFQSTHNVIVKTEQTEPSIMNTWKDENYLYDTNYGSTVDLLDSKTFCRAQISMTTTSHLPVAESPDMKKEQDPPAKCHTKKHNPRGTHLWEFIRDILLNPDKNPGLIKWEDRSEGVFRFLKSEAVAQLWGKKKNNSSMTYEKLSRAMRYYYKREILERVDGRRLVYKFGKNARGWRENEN
# Method in brief: as §1
# SPI1 = SPI1 (Homo sapiens, UniProt P17947 1-270); settings: protein: recombinant; tags: N-terminal GST; dsDNA, one strand shown
# Method in brief: as §1
# SPIB = SPIB (Homo sapiens, UniProt Q01892 1-262); settings: protein: recombinant; tags: N-terminal GST; dsDNA, one strand shown
# Chain of SPIB (Q01892 whole entry): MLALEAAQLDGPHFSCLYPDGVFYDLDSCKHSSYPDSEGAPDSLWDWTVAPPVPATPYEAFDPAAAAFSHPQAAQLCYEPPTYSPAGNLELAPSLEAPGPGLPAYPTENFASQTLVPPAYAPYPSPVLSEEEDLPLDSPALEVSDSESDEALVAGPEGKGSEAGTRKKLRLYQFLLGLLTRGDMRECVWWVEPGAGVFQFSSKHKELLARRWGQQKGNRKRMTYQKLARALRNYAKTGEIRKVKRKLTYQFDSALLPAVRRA
# Method in brief: as §1
# ELK3 = molecular target: T6, ELK3 (Homo sapiens, UniProt P41970 1-407); settings: protein: recombinant; tags: N-terminal GST; dsDNA, one strand shown
# T6 sequence: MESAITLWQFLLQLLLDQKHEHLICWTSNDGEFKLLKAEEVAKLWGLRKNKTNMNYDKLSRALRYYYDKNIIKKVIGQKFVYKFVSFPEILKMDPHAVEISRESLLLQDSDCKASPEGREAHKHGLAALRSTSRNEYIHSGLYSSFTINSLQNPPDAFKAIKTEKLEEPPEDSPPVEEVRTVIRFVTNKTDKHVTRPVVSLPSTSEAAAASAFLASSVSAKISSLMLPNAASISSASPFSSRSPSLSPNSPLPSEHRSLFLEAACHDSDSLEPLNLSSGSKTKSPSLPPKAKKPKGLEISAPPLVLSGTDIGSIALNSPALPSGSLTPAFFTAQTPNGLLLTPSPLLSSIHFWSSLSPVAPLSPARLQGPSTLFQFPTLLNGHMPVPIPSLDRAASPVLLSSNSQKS
# Method in brief: as §1
# FEV = molecular target: T7, FEV (Homo sapiens, UniProt Q99581 1-238); settings: protein: recombinant; tags: N-terminal GST; dsDNA, one strand shown
# T7 sequence: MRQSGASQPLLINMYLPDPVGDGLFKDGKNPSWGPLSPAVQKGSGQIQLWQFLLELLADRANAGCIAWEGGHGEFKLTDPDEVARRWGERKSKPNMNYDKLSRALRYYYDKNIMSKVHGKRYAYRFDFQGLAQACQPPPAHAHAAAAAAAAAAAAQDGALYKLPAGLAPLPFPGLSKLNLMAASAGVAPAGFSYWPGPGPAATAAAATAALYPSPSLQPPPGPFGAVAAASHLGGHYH
# Method in brief: as §1
# ETV5 = ETV5 (Homo sapiens, UniProt P41161 1-510); settings: protein: recombinant; tags: N-terminal GST; dsDNA, one strand shown
# Chain of ETV5 (P41161 whole entry): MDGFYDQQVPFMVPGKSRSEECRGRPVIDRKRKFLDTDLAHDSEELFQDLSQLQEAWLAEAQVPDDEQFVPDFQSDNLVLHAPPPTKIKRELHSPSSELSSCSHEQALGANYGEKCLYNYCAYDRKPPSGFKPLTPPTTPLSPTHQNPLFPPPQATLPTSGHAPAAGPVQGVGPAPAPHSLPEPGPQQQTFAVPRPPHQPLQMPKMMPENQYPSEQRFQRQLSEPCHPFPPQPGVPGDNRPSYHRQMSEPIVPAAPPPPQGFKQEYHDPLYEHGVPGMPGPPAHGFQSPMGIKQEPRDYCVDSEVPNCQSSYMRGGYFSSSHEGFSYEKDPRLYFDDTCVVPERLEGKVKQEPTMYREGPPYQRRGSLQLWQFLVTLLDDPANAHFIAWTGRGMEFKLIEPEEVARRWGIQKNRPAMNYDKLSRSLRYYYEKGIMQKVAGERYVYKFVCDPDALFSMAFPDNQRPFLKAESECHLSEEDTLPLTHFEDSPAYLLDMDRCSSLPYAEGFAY
# Method in brief: as §1
# HSF1 = HSF1 (Homo sapiens, UniProt Q00613 1-529); settings: protein: recombinant; tags: N-terminal GST; chain copies: 3; dsDNA, one strand shown
# Chain of HSF1 (Q00613 whole entry): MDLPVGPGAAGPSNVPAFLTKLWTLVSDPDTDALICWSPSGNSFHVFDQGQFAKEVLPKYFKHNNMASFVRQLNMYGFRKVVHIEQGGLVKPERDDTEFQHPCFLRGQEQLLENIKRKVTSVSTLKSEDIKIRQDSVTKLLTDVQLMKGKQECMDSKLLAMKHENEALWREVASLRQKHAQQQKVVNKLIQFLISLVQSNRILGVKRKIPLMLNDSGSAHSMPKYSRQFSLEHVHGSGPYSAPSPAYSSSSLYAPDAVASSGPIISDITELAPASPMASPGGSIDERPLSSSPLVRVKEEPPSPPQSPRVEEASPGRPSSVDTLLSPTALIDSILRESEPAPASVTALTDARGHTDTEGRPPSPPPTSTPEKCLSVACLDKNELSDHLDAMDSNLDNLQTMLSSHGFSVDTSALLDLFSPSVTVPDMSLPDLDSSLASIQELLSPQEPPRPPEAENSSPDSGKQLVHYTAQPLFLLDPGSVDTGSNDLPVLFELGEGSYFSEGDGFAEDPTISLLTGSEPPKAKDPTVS
# Method in brief: as §1
# SPIC = molecular target: T8, SPIC (Homo sapiens, UniProt Q8N5J4 1-248); settings: protein: recombinant; tags: N-terminal GST; dsDNA, one strand shown
# T8 sequence: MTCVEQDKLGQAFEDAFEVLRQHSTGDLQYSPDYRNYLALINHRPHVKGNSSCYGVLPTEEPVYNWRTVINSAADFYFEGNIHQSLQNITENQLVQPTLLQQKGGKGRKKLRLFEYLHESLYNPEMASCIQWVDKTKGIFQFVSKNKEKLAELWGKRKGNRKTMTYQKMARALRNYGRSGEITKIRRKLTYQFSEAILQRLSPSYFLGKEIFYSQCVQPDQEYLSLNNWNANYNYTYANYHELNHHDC
# Method in brief: as §1
# ELF4 = ELF4 (Homo sapiens, UniProt Q99607 1-663); settings: protein: recombinant; tags: N-terminal GST; dsDNA, one strand shown
# Chain of ELF4 (Q99607 whole entry): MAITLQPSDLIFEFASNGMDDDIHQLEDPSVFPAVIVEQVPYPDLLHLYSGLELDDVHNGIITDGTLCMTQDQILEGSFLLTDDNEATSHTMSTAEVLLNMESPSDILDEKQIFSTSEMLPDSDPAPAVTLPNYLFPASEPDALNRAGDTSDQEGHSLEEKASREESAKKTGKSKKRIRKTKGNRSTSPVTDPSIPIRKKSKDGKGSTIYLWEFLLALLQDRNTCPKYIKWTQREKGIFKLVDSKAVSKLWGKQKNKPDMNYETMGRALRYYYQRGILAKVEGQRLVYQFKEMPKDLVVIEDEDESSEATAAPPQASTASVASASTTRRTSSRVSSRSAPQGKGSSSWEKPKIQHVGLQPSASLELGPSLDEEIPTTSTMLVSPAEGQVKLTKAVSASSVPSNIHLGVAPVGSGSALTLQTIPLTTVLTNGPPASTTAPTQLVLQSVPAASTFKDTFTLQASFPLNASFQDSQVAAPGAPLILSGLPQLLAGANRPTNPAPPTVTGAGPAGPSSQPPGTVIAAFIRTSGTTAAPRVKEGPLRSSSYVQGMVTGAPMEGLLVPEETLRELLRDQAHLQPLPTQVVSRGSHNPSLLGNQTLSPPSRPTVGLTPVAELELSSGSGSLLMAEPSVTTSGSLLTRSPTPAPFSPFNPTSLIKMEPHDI
# Method in brief: as §1
# ELK4 = molecular target: T9, ELK4 (Homo sapiens, UniProt P28324-2 1-405); settings: protein: recombinant; tags: N-terminal GST; dsDNA, one strand shown
# T9 sequence: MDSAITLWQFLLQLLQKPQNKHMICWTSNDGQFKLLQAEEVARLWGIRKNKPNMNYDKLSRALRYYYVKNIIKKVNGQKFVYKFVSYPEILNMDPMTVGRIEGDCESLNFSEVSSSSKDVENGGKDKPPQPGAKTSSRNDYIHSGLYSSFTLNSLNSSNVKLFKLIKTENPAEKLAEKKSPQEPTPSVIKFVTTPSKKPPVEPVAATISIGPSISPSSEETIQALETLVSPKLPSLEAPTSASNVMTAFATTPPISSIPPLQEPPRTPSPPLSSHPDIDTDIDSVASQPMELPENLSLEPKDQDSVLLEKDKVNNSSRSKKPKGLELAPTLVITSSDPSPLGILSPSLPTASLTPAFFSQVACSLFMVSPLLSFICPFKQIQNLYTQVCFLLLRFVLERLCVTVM
# Method in brief: as §1
# ETV2 = molecular target: T10, ETV2 (Homo sapiens, UniProt O00321 1-342); settings: protein: recombinant; tags: N-terminal GST; dsDNA, one strand shown
# T10 sequence: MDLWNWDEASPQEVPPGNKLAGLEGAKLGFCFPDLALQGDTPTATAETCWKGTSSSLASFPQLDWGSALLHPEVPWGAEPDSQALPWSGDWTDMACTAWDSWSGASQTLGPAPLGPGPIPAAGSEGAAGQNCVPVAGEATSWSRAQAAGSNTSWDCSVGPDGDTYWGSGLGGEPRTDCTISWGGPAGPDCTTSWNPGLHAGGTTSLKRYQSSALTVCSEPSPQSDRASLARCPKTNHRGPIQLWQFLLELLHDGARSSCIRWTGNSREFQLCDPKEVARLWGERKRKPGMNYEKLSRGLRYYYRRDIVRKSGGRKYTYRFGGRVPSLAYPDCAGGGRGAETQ
# Method in brief: as §1
# ELF3 = molecular target: T11, ELF3 (Homo sapiens, UniProt P78545 1-371); settings: protein: recombinant; tags: N-terminal GST; dsDNA, one strand shown
# T11 sequence: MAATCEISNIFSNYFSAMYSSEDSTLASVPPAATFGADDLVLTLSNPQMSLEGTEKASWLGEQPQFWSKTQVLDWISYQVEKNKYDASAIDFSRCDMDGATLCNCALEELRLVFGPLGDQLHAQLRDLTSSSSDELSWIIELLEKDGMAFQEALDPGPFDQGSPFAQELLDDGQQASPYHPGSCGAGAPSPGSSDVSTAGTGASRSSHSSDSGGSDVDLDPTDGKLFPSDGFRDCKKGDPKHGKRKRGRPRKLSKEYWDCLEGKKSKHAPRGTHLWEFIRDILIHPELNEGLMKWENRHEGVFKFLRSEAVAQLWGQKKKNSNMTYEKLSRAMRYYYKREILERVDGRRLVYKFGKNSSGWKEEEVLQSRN
# Method in brief: as §1
# CRX = CRX (Homo sapiens, UniProt O43186 1-299); settings: protein: recombinant; tags: N-terminal GST; dsDNA, one strand shown
# Chain of CRX (O43186 whole entry): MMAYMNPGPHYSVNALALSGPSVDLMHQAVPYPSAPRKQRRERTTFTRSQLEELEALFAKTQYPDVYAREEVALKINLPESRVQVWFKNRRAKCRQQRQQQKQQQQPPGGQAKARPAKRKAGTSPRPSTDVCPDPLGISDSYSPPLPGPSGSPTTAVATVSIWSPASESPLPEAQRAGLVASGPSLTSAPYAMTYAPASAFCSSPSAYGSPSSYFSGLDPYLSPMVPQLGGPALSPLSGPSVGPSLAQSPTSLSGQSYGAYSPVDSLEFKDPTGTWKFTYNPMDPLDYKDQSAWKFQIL
# Method in brief: as §1
# ETV1 = ETV1 (Homo sapiens, UniProt P50549 1-477); settings: protein: recombinant; tags: N-terminal GST; dsDNA, one strand shown
# Chain of ETV1 (P50549 whole entry): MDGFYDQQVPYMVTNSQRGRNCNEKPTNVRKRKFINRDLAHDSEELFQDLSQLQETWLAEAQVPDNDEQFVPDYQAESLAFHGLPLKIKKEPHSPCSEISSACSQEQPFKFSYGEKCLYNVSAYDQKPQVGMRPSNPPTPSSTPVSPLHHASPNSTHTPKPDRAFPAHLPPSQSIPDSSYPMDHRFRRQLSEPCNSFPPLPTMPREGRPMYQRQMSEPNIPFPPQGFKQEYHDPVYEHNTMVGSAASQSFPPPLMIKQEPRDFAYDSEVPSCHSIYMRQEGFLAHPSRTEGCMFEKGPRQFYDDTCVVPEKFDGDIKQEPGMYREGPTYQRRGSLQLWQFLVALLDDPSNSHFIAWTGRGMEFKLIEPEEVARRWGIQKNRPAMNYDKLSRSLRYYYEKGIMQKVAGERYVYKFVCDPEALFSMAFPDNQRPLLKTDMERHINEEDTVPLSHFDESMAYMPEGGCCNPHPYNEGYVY
# Method in brief: as §1
sequence,measurement,setting,value
TAACTT,binding signal,FLI1,"1.41 fold enrichment (6-mer frequency, TF over GST control)"
same,binding signal,ELK1,"1.39 fold enrichment (6-mer frequency, TF over GST control)"
same,binding signal,GABPA,"1.34 fold enrichment (6-mer frequency, TF over GST control)"
same,binding signal,ERG,"1.34 fold enrichment (6-mer frequency, TF over GST control)"
same,binding signal,ELF1,"1.46 fold enrichment (6-mer frequency, TF over GST control)"
same,binding signal,EHF,"1.35 fold enrichment (6-mer frequency, TF over GST control)"
same,binding signal,SPI1,"1.62 fold enrichment (6-mer frequency, TF over GST control)"
same,binding signal,SPIB,"1.43 fold enrichment (6-mer frequency, TF over GST control)"
same,binding signal,ELK3,"1.27 fold enrichment (6-mer frequency, TF over GST control)"
same,binding signal,FEV,"1.51 fold enrichment (6-mer frequency, TF over GST control)"
same,binding signal,ETV5,"1.45 fold enrichment (6-mer frequency, TF over GST control)"
same,binding signal,HSF1,"1.28 fold enrichment (6-mer frequency, TF over GST control)"
same,binding signal,SPIC,"1.56 fold enrichment (6-mer frequency, TF over GST control)"
same,binding signal,ELF4,"1.33 fold enrichment (6-mer frequency, TF over GST control)"
same,binding signal,ELK4,"1.32 fold enrichment (6-mer frequency, TF over GST control)"
same,binding signal,ETV2,"1.59 fold enrichment (6-mer frequency, TF over GST control)"
same,binding signal,ELF3,"1.35 fold enrichment (6-mer frequency, TF over GST control)"
same,binding signal,CRX,"1.56 fold enrichment (6-mer frequency, TF over GST control)"
same,binding signal,ETV1,"1.33 fold enrichment (6-mer frequency, TF over GST control)"
